Assay outcomes from PubChem BioAssay.
ASK1 primary: human ASK1 kinase inhibition, primary screen | hit rate 0.99% among 22,000 | Q99683 | inhibition, % at 7.44 µM | AID 1159602 | AlphaScreen MKK6 phosphorylation by ASK1, luminescence; in the data active = inhibition above about 35%;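 also: 0% = median of compound wells and 100% = no enzyme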
ULK1 primary: blocks human autophagy kinase ULK1; O75385; AlphaScreen Atg13 phosphorylation by ULK1, luminescence; inhibition, % at 5.96 µM; hit rate 1.9% among 30,000; AID 1259251; in the data active = inhibition above about 43%;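 also: 0% = median of compound wells and 100% = no enzyme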
The depositor's hits bear a star; x = not tested or not shown. Hits are enriched below; roughly 2.5% of the tested compounds scored in any of these assays.

SMILES	ASK1 primary	ULK1 primary
CN(C)c1ccc(C(=C2C=CC(=[N+](C)C)C=C2)c2ccc(N(C)C)cc2)cc1	x	80*
CNC(=O)c1ccccc1Nc1cc(Nc2ccc(C(=O)N(C)C)cc2OC)ncc1C(F)(F)F	1	88*
COc1cc(N2CCOCC2)ccc1Nc1cc(Nc2ccccc2NC(C)=O)c(C(F)(F)F)cn1	11	88*
Cc1cnc(Nc2ccc(-n3ccnc3)cc2)nc1NCCOc1ccccc1	11	34
O=C(Nc1ccc(N2CCOCC2)cc1)c1cccc(Nc2ccc(N3CCOCC3)cc2)n1	-1	48*
CC(=O)Nc1ccc(Nc2nc(NCCCN3CCCC3=O)ncc2C)cc1	-14	35
CNC(=O)c1ccccc1Nc1cc(Nc2cccnc2)ncc1C(F)(F)F	-1	61*
O=c1c(-c2ccc(O)cc2)coc2cc(O)cc(O)c12	x	-3
O=c1c2ncccc2n(Cc2c(F)cccc2Cl)c(=O)n1Cc1ccccc1	x	7
CCCCC(CC)CCC(CC(C)C)OS(=O)(=O)O (stereo unspecified)	x	95*
O=C(NCc1cccnc1)c1ccc2nc(N3CCC(N4CCOCC4)CC3)sc2c1	4	-14
CC(C)N(CCNc1nc(Nc2nc3ccccc3n2C)nc2c1ncn2CCN1CCCC1=O)C(C)C	3	-1
Cc1cnc(Nc2cccc(N3CCOCC3)c2)cc1Nc1ccccc1C(N)=O	-4	82*
CCNc1nc(Nc2ccc(N3CCOCC3)cc2)c2ncn(C(C)C)c2n1	8	34
c1cn(-c2ccc(Nc3ncc4ccc(-c5cn[nH]c5)cc4n3)cc2)cn1	25	90*
O=C(NC1CC1)c1ccc(-c2nc(NCc3cccc(C(F)(F)F)c3)c3ncn(-c4ccsc4)c3n2)cc1	8	-19
CN(C)CC(=O)Nc1cccc(CNC(=O)Nc2ccc(-c3cn[nH]c3)cc2)c1	12	96*
COc1cc2nc(Nc3cccc(N(C)C)c3)nc(NCCOc3ccccc3)c2cc1OC	40*	-32
CCCNc1nc(Nc2ccc(N3CCOCC3)cc2)ncc1C	16	9
CC(=O)Nc1cc(F)cc(-c2ccnc(Nc3ccc(-n4nc(C)nc4C)cc3)n2)c1	5	-2
COc1ccc(C(=O)c2oc3ccc(NC(=O)c4ccc(OC)c(OC)c4)cc3c2C)cc1	x	3
O=C(NCCOc1ccccc1)c1cncc(-c2ccccc2)c1	-9	-4
c1ccc(-c2nc3ncnc(Nc4ccc(N5CCOCC5)cc4)c3[nH]2)cc1	15	-1
COc1cc(Nc2ccnc(N3CCN(c4ccccn4)CC3)n2)cc(OC)c1OC	13	28
CN1CCN(C(=O)c2ccc(-c3cccc(C(=O)NCc4ccccc4)n3)cc2)CC1	15	70*
SMILES	ASK1 primary	ULK1 primary
c1cc(-n2cnc3c(Nc4ccc5c(c4)OCO5)nc(NCCN4CCOCC4)nc32)cs1	26	25
Cc1ccc(-c2cccc3cnc(Nc4cccc(C(=O)NC5CC5)c4)nc23)cn1	-28	59*
NC(=O)c1ccc(-c2cccc(C(=O)NCCN3CCOCC3)n2)cc1	-2	-4
COc1cc2nc(Nc3ccncc3)nc(Nc3ccc(N4CCOCC4)cc3)c2cc1OC	42*	-4
CC(C)n1cnc2c(Nc3ccc(N4CCOCC4)cc3)nc(Nc3ncccn3)nc21	-13	16
c1ccc(CN2CCC(Nc3ncnc4nc(Nc5ccncn5)[nH]c34)CC2)cc1	5	55*
CC[C@@H](C(=O)[C@@H](C)[C@@H](O)[C@H](C)[C@@H]1O[C@@H]([C@@H](CC)C(=O)O)CC[C@@H]1C)[C@H]1O[C@]2(C=C[C@@H](O)[C@]3(CC[C@@](C)([C@H]4CC[C@](O)(CC)[C@H](C)O4)O3)O2)[C@H](C)C[C@@H]1C	x	-4
CCC(=O)c1c(O)cc(O)cc1O	x	62*
CS(=O)(=O)c1ccc(-c2ccnc(Nc3ccc4cn[nH]c4c3)n2)cc1	-15	4
N[C@H](Cc1ccc(Br)cc1)C(=O)N1CCC(C(=O)Nc2ccncc2)CC1	-3	5
CCc1ccc(OCC(=O)Nc2ccc(Cl)c([N+](=O)[O-])c2)cc1	x	-9
O=C1CCCN1CCCNc1nc(Nc2cccnc2)nc2nc[nH]c12	-1	6
O=C(NCCOc1ccccc1)c1ccnc(Nc2ccc3ncccc3c2)c1	-6	-7
O=C(Nc1cccc2cnccc12)c1ccc(OCC(O)c2ccc(Br)cc2)cc1 (stereo unspecified)	-21	-9
NC(Cc1ccccc1)c1nc2ccc(-c3cccc4ncccc34)cc2[nH]1 (stereo unspecified)	-17	-20
Nc1nccc(-c2ccc3nc(C4COc5ccc(C(=O)NC6CC6)cc5C4)[nH]c3c2)n1 (stereo unspecified)	25	5
Cc1n[nH]c(C)c1-c1ccc2nc(C(C)C)[nH]c(=O)c2c1	6	60*
CS(=O)(=O)c1cccc(CNc2cc(Nc3ccc(N4CCCC4=O)cc3)ncc2C(F)(F)F)c1	14	24
O=C(Nc1ccc(N2CCOCC2)cc1)c1ccc2nc(Nc3ccccn3)sc2c1	-32	52*
COc1cc(Nc2cc(Nc3cnccn3)ncn2)cc(OC)c1OC	11	8
COc1ccc(CC(=O)Nc2ncc3ccc(-c4cn[nH]c4)cc3c2Cl)cc1	1	83*
C=CCNC(=O)CC(=O)N/N=C/c1cccc(OC)c1OC	x	-6
CC(C)n1cnc2c(Nc3ccccc3)nc(Nc3ccccc3)nc21	0	38
Cc1cnc(Nc2nccc3ccccc23)nc1Nc1ccc(N2CCOCC2)cc1	13	46*
CNC(=O)c1ccccc1Nc1cc(Nc2ccc(N3CCOCC3)cc2F)ncc1C(F)(F)F	-1	89*
SMILES	ASK1 primary	ULK1 primary
CC(C)CC1C(=O)Nc2cc(S(C)(=O)=O)ccc2N1C(=O)Cc1ccccc1Cl (stereo unspecified)	x	-3
Cc1cncc2cccc(N3CCN(C(=O)[C@H](C)O)CC3)c12	-2	-1
Cc1nc(C)n(-c2ccc(Nc3cc(-c4cnn(C)c4)ccn3)cc2)n1	-12	7
Oc1cc(O)c2c(c1)O[C@H](c1ccc(O)c(O)c1)[C@@H](O)C2	x	53*
FC(F)(F)c1ccc(Cn2cnc3c(NC4CC4)nc(Nc4ccc(N5CCOCC5)cc4)nc32)cc1	21	-11
O=C(NCc1cccnc1)c1ccc2nc(-c3cccs3)sc2c1	3	1
CCCCOc1ccc(/C=C2\SC(=S)N(C3CCS(=O)(=O)C3)C2=O)cc1 (stereo unspecified)	x	-6
NC(=O)c1ccc(-c2nccc(NCCO)n2)cc1	6	-20
Cc1cc(NCCc2ccc(O)cc2)nc(NCCN2CCOCC2)n1	-4	-6
OC1CCC(Nc2nc(NCc3ccccc3)c3ncn(-c4ccccc4)c3n2)CC1 (stereo unspecified)	-25	-7
COc1cc(Nc2nc(NCc3ccc4c(c3)OCO4)nc3nc[nH]c23)cc(OC)c1OC	21	-14
COc1ccc(-c2nc(Nc3ccc(NC(C)=O)cc3)nc(OC)n2)cc1	11	-5
Nn1cnnc1N/N=C/c1ccc(-c2cccc([N+](=O)[O-])c2)o1	x	45*
FC(F)(F)c1cnc(Nc2ccc(N3CCOCC3)cc2)cc1Nc1cc(C2CC2)[nH]n1	25	80*
COc1ccc(CCNc2nc(NC3CCN(Cc4ccccc4)CC3)nc3c2ncn3Cc2ccc(C(F)(F)F)cc2)cc1	23	-5
Cc1cc(Nc2ccc(N3CCOCC3)cc2)nc(N2CCN(c3ccccn3)CC2)n1	46*	4
c1ccc(Nc2nc(NCCN3CCOCC3)c3ncn(C4CCCCC4)c3n2)cc1	11	-10
NS(=O)(=O)c1ccc(Nc2nccc(-c3ccccc3)n2)cc1	8	7
